Assay outcomes deposited in PubChem by National Center for Advancing Translational Sciences (NCATS).
ALDH1A1 block: blocks purified human ALDH1A1 activity; Potency, µM (titrated, usually from 75.3 µM), for inactives: at the highest dose activity, negative = inhibition, actives largely listed as inhibitors; P00352; Purified ALDH1A1, NADH fluorescence, propionaldehyde substrate; actives 7.3% (n = 220,000); AID 1030;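 further: potency means the concentration at half of the fitted maximal effect; plate controls were no enzyme wells and a reference inhibitor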
Target sequence (P00352 whole entry, looked up): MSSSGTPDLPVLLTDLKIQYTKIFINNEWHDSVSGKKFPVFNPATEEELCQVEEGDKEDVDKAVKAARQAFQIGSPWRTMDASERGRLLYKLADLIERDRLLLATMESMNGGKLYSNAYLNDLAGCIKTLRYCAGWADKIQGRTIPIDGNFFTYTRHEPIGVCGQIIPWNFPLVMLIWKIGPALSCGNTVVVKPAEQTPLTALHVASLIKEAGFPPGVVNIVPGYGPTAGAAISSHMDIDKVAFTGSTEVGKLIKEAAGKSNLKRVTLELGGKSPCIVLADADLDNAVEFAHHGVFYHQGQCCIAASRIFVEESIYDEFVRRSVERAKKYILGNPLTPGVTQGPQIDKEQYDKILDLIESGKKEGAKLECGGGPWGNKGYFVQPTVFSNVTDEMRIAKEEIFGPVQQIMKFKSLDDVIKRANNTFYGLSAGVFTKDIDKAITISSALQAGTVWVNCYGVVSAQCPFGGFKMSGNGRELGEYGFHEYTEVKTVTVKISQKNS
PNC inhibitor: perinucleolar compartment assembly inhibition; activity change (PNC), negative = inhibition, % at 10 µM; PC3M PTB-GFP, PNC prevalence imaging, 16 h; hits give low values; AID 2417; actives 3.1% (n = 140,000);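 active means readout at or below -70, meaning at least 70% loss of cells showing the perinucleolar compartment, a nuclear body marking cancer cells; inconclusive means readout between -30 and a set limit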;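 further: plate controls were DMSO wells for no effect and camptothecin positive control wells for full effect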
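Compounds are pinned in duplicate onto adhered PC3M cells stably expressing GFP-tagged PTB and incubated 16 h at 37 C. Cells are then fixed, nuclei stained with Hoechst, and PNC-positive cells counted.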
Lamin A splicing: LMNA splicing modulation; HeLa LMNA splicing GFP/RFP minigene ratio, 48 h; Potency, µM (doses to about 46.1 µM), for inactives: top-dose ratio change, negative = inhibition, most hits filed as inhibitors; actives 0.01% (n = 200,000); AID 1487; active means well fitted inhibition curve with a large enough effect in the signal ratio, with a control signal flat, not every such curve was filed as active; inconclusive means small, poorly fitted or top-dose-only effect, or effect the other way, or a change in a side signal; the % refers to the signal ratio; further: potency means the concentration at half of the fitted maximal effect
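S3 HeLa cells stably expressing lamin A-EGFP splicing minigene plus DsRed2, 600 cells/well, 48 h compound exposure at 37C. Laser-scanning cytometry; analysed as GFP (500-530 nm)/RFP (575-640 nm) total intensity ratio; 0.5% DMSO vehicle.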
HPGD block: inhibitors of human 15-hydroxyprostaglandin dehydrogenase (HPGD) | P15428 | actives 4.3% (n = 150,000) | purified HPGD, NADH fluorescence kinetic, PGE2 substrate | Potency, µM, without a hit: at the highest dose activity change, negative = inhibition, usual class: inhibitors; further: potency means the concentration at half of the fitted maximal effect
Target sequence (P15428 whole entry, looked up): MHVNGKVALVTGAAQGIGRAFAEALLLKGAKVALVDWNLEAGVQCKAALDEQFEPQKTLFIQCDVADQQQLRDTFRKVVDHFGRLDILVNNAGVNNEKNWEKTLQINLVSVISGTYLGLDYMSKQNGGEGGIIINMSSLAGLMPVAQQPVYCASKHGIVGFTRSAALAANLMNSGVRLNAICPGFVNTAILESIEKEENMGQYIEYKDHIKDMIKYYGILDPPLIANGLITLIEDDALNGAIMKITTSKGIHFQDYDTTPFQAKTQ
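NADH formation kinetics: reaction with 30 uM PGE2 and 1 mM NAD+ (final), 20 nM enzyme, Tris-HCl pH 8 with Tween 20, after 15 min compound preincubation at room temperature. Fluorescence change, last versus first of five reads.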
ALOX12 inhib: inhibitors of human 12-lipoxygenase (ALOX12); P18054; purified 12-hLO, xylenol orange hydroperoxide absorbance; Potency, µM (series often up to 57.1 µM), inactives show at the top dose activity change, negative = inhibition, actives largely listed as inhibitors; actives 0.12% (n = 150,000); active means well fitted inhibition curve with a large enough effect; inconclusive means small, poorly fitted or top-dose-only effect; further: potency means the concentration at half of the fitted maximal effect; nearly all actives have a fitted effect of over 55% in size
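150 nM 12hLO, 25 mM Hepes pH 7.0 + 0.01% Triton X-100; cpd preinc 15 min RT; 40 uM arachidonic acid, 30 min RT; Fe-XO 30 min; A573/A405 ratio as read-out.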
* hit, by the source's call; ? = inconclusive; / = not tested or not shown; [ ] = remark or other dose. Rows were chosen to be rich in hits. Some 10% of all compounds tested hit in one or more screens of this group. Unless noted, the call rests on the fitted dose curve; in most records, active means well fitted inhibition curve with a large enough effect (not every such curve was filed as active); inconclusive means small, poorly fitted or top-dose-only effect, or another doubt; inactive means no such curve, though single readings can be large or run the other way. Unless noted, on the % scale 0 is the no-effect control and ±100 the full control effect.

SMILES | ALDH1A1 block | PNC inhibitor | Lamin A splicing | HPGD block | ALOX12 inhib
O=C(C1CCC(CNS(=O)(=O)c2cccc3cccnc23)CC1)N1CCc2ccccc21 (stereo unspecified) | 1.3µM* | -20 | ? | ? | 1%
C=CCn1c(SCC(=O)Nc2sc(C)c(C)c2C(=O)OCC)nnc1-c1sc(N)nc1C | 14µM* | 17 | -3% | -7% | -9%
CCN(CC)S(=O)(=O)c1ccc(N2CCOCC2)c(NS(=O)(=O)c2cc(C(C)(C)C)ccc2C)c1 | 14µM* | ? | -5% | -15% | -2%
O=S(=O)(Nc1nc2ccccc2nc1N1CCN(c2ccccn2)CC1)c1ccc(Cl)cc1 | 11µM* | -17 | -15% | -8% | -2%
Cc1cccn2c(=O)c(C=O)c(N3CC(C)OC(C)C3)nc12 (stereo unspecified) | -2% | / | / | / | /
COC(=O)C(C(=O)Nc1ccccc1C)C1CCCC1 (stereo unspecified) | -6% | -83* | 11% | -1% | 0%
CCCS(=O)(=O)N1CCC(C(=O)NC2CCC(C)CC2)CC1 (stereo unspecified) | 13µM* | -5 | -5% | / | -4%
COc1ccc2cc(/C=N/NC(=O)c3c(Cl)cnn3C)c(Cl)nc2c1 | ? | -86* | -3% | ? | 2%
CN(Cc1ccccc1)S(=O)(=O)c1ccc(Cl)nc1 | 22µM* | 65 | 1% | -22% | 3%
Cc1ccc(-c2noc(CN(C(=O)Cc3ccccc3)C(C)C)n2)cc1 | ? | -81* | ? | -3% | -4%
Cc1ccsc1C1C2=C(CCCC2=O)Nc2ncnn21 (stereo unspecified) | ? | ? | 2% | -23% | -1%
COc1cccc(C(=O)Nc2cccc(-c3cn4c(C)csc4n3)c2)c1OC | / | / | -23%[46 µM] | / | /
O=C(C[N+]1(CC#Cc2ccccc2)CCOCC1)c1ccccc1 | 4.5µM* | / | 6%[9.22 µM] | / | /
COc1cc(OC)cc(-c2nnc(SCc3cccc(C(=O)O)c3)o2)c1 | -13% | ? | 8% | 11µM* | -9%
COC(=O)N1CCC2(CC1)CCN(c1ccncc1)CC2 | 6% | / | / | 0% | 1%
Cc1ccc2nc(SCC(=O)Nc3ccccc3N3CCOCC3)c(C#N)cc2c1 | -1% | -111* | -5% | -17% | 2%
COc1ccc(NC(=O)Cn2c(=O)oc3cc(S(=O)(=O)NC4CCCC4)ccc32)cc1OC | / | / | 22%[46 µM] | / | /
Cn1cc(/C=N/Nc2ccccc2)c2ccccc21 | 8.9µM* | / | ? | / | /
Cc1ccccc1S(=O)(=O)Cc1ccc(C(=O)NCc2ccc(F)cc2)o1 | -6% | / | / | / | /
CC1(C)CC(=O)C(Sc2ccccc2)=C(O)C1 | 20µM* | / | / | / | /
Cc1cn(C)c(CC(=O)N2CCN(c3ccc(F)cc3)CC2)c1C(=O)O | / | / | 3%[46 µM] | / | /
c1ncc(-c2ccc3c(c2)OCO3)c(NCCc2cnc[nH]2)n1 | ? | / | ? | -23% | -1%
O=C(NCc1ccc(Cl)cc1)C1CCN(S(=O)(=O)c2cc([N+](=O)[O-])ccc2Cl)CC1 | 1.4µM* | -29 | -7% | -5% | 4%
Cc1ccc(CSc2nc(=O)c3c(n2C)NC(=O)CC3c2ccc(OC(C)C)cc2)cc1 (stereo unspecified) | / | / | 3%[46 µM] | / | /
Cc1ccc(-n2cc(-c3ccccc3)[nH]c2=O)cc1F | 20µM* | -6 | -1% | -23% | -23%
SMILES | ALDH1A1 block | PNC inhibitor | Lamin A splicing | HPGD block | ALOX12 inhib
Cc1cccc(Nc2nc(-c3ccc4c(c3)OCCO4)cs2)c1 | 20µM* | 22 | -7% | -8% | -4%
COc1ccc(C2COc3c(ccc(O)c3OC)C2)c(OC)c1O (stereo unspecified) | 6% | / | / | -13% | -1%
COc1ccc(NS(=O)(=O)c2ccc(S(=O)(=O)N3CCOCC3)cc2)cc1 | 1.4µM* | / | / | / | /
Cc1ccc(-n2nnc3c(SCC(=O)NCC4CCCO4)ncnc32)cc1 (stereo unspecified) | 1% | 4 | -4% | 1.3µM* | -4%
CCOC(=O)C1(CCCc2ccccc2)CCN(C(=O)CN2CCOC2=O)CC1 | ? | / | -13%[46 µM] | / | /
CC(C)n1cnc(S(=O)(=O)N2CCCC(C(=O)NCc3ccccc3Cl)C2)c1 (stereo unspecified) | / | / | 0%[46 µM] | / | /
COc1cccc(C2c3[nH]c4ccccc4c3CCN2Cc2cccn2-c2ncccn2)c1 (stereo unspecified) | -1% | / | -37%[46 µM] | / | /
COC(=O)/C(=C/c1ccco1)NC(=O)c1ccc(Br)o1 | 20µM* | / | / | / | /
CCOC(=O)N1CCN(C(=O)CSc2ccc3nnc(CCNC(=O)c4ccccc4)n3n2)CC1 | -15% | / | ? | / | /
OCCSCc1cc(Cl)cc(Cl)c1O | -11%[13.5 µM] | / | / | 0% | -6%[11.4 µM]
O=C(Cc1cn2ccsc2n1)Nc1nc2c(s1)CN(Cc1ccccc1)CC2 | 10µM* | 2 | -4% | -9% | 12%
CCC(CC)c1nnc(NC(=O)[C@@H](NC(=O)c2cccc(C)c2)C(C)C)s1 | -8% | -97* | -19% | -10% | 0%
CCOc1c2ccc(C(=O)NCc3ccco3)cc2nn1CC | ? | ? | -6% | ? | 1%
COc1ccccc1-n1cnc2cc(C(=O)NC3CCCC3)ccc21 | 3% | 10 | -4% | 16µM* | 2%
O=[N+]([O-])c1ccc(/C=N/N/C(=N/c2ccccn2)c2ccccn2)cc1 | ? | -29 | 1% | 28µM* | -5%
CCOC(=O)N1CCN(c2cc3[nH]c(=S)[nH]c3cc2F)CC1 | ? | -91* | -7% | ? | -4%
Cn1c(SCc2cnc(-c3ccccc3)s2)nnc1C1COc2ccccc2O1 (stereo unspecified) | 13µM* | 75 | 6% | 25µM* | 1%
CCOc1ccc(C(=O)NC(=S)Nc2ccccc2OC)cc1[N+](=O)[O-] | 8.9µM* | -17 | -2% | -9% | 0%
CC1=C(C(=O)Nc2ccc(C)cc2C)C(c2ccc([N+](=O)[O-])cc2)n2ncc(C(=O)Nc3ccc(F)cc3)c2N1 (stereo unspecified) | / | / | 3%[46 µM] | / | /
O=C(Nc1sc2c(c1-c1nc3ccccc3[nH]1)CCCC2)C1CCCC1 | ? | ? | -10% | ? | 0%
CCOC(=O)c1cnc(/N=C/N(C)C)s1 | 0% | / | 5%[46 µM] | / | /
CCc1cc2ccc(C)cc2nc1SCC(=O)N1CCN(C(=O)c2ccco2)CC1 | 10µM* | 20 | -16% | ? | -13%
Cc1ccc(-c2cc(C(F)(F)F)n3ncc(C(=O)N4CCN(C)CC4)c3n2)cc1 | ? | -100* | 1% | ? | -3%
CCNC(=S)Nc1cc(OCC)c(NC(=O)c2ccco2)cc1OCC | ? | ? | -11% | -21% | 1%
CCOc1ccc(OCc2ccc(C(=O)N3CCCC3)o2)cc1 | 28µM* | 26 | -12% | ? | -3%
N#CC1=C(N)Oc2cc(O)ccc2C1c1cccs1 (stereo unspecified) | ? | -106* | -5% | -11% | -6%
COc1ccc(-n2c(-c3ccc(Br)cc3)c[n+]3c2CCc2ccccc2-3)cc1 | 2% | -134* | ? | -6% | -3%
Cc1ccc(Cc2nc3ccccc3nc2SCC(=O)N2CCCc3ccccc32)cc1 | / | / | 0%[46 µM] | / | /
COc1ccc(C(C)=O)cc1COC(=O)CNC(=O)c1ccc(Cl)cc1 | -1% | -15 | -8% | 16µM* | -5%
